{"source": "patent US20060069055", "about": "“Delivery of polynucleotides” (published 2006)"}
{"biological_target": "NF-kB p65/p50 heterodimer (Homo sapiens, UniProt Q04206;P19838 Q04206:1-551,P19838:1-433)", "sequence (Q04206 whole entry, chain 1 of 2)": "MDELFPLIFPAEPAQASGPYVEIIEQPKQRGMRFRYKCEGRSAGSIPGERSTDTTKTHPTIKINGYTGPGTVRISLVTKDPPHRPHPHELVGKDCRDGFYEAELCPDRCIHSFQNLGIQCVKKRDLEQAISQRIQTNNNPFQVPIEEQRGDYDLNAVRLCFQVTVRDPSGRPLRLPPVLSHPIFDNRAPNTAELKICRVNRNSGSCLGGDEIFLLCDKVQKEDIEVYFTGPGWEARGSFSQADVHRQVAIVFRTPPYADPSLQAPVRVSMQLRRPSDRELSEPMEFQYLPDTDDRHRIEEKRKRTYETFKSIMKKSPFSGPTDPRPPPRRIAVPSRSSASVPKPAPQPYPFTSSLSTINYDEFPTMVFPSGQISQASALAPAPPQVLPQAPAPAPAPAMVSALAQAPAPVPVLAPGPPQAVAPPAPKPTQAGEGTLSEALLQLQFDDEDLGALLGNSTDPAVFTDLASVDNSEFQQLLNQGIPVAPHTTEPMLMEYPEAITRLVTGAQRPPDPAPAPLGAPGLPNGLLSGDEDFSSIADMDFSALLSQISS", "sequence (P19838 1-433, chain 2 of 2)": "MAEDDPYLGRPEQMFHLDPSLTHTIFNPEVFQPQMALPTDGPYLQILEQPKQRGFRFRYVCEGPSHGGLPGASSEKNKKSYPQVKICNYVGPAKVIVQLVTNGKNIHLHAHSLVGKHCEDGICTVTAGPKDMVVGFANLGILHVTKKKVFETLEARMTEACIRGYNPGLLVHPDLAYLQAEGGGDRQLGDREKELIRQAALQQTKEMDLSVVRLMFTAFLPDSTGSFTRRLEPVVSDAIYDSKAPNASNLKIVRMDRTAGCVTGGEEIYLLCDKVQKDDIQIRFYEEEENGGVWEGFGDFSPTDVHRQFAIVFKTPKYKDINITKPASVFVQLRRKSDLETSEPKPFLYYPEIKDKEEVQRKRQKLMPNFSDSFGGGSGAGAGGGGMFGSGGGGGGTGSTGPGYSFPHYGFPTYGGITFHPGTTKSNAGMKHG", "assay": "EMSA", "conditions": "protein: extract; tags: nuclear extract of LPS-stimulated THP-1 cells; dsDNA, one strand shown", "text": "The EMSA assay was employed to characterize oligonucleotide decoys for the NF-κB transcription factor. […] Using the above modified oligonucleotides to compete for binding for the above-mentioned NF-κB family members, it was possible to compare the binding affinity of these oligonucleotides against the high affinity radiolabeled probe and each other. This assay has also enabled the design of a decoy which selectively binds particular members of the NF-κB family. By using increasing concentrations of various oligonucleotides, it was observed that, by deleting or changing targeted residues in the binding site, it was possible to specifically decrease the binding of the decoy molecule to p50/p50 homodimers, while retaining the affinity for p65/p50 and cRel/p50 heterodimers.\nThe NF-κB gel shift assays (EMSA) were performed as follows. A double-stranded oligonucleotide containing a consensus NF-κB binding site (5′ […].GGC 3′) (SEQ ID NO: 26) was end-labeled with γ³²P-ATP using T4 Polynucleotide Kinase (Promega). One microgram of a nuclear extract prepared from LPS stimulated THP-1 cells (human monocyte cell line) was incubated with 35 fmol of radiolabeled probe in the presence or absence of competing unlabeled NF-κB double-stranded oligonucleotides (dsODN) or scrambled dsODN. The incubations were carried out at room temperature for 30 minutes in a 20 μl reaction volume composed of 10 mM Tris-HCl pH 8, 100 mM KCL, 5mM MgC12, 2mM DTT, 10% Glycerol, 0.1% NP-40, 0.025% BSA and 1 μg Poly-dIdC. The reactions were loaded onto a 6% polyacrylamide gel, subjected to electrophoresis and dried. The dried gels were imaged and quantitated using a Typhoon 8600 Phosphorlmager (Amersham) and ImageQuant software. The identity of the NF-κB proteins contained in complexes bound to the radiolabeled oligonucleotide probe were identified by pre-incubating the reactions for 5 minutes with individual antibodies specific for each member of the NF-κB family prior to the addition of the radiolabeled probe.", "units": {"IC50": "fold molar excess"}}
{"sequence": "TTGAGGACTTTCCAGGC", "IC50": 87}
{"sequence": "ATGGACTTTCCGT", "IC50": 72.5}
{"sequence": "TTGAGGACTTTCCAGGCTC", "IC50": 87}
{"sequence": "AGTTGAGGATTTCCCAGGC", "IC50": 54}
{"sequence": "TGAGGACTTTCCAGGCTC", "IC50": 92}
{"sequence": "TCGGATTTCCTC", "IC50": 74}
{"sequence": "AGTTGAGGATTTCCAGGC", "IC50": 73}
{"sequence": "TCGGACTTTCCTC", "IC50": 81}
{"sequence": "TGAGGACTTTCCAGGC", "IC50": 93}
